Outcome data for ten molecules are collected here from PubChem BioAssay (NCATS).

Structures are written as SMILES. Inconclusive results are not listed. Calls of active or inactive are those of the source. The call rests on the fitted dose curve.

Retinoic acid receptor RXR-alpha (Homo sapiens), sequence (P19793 whole entry, looked up): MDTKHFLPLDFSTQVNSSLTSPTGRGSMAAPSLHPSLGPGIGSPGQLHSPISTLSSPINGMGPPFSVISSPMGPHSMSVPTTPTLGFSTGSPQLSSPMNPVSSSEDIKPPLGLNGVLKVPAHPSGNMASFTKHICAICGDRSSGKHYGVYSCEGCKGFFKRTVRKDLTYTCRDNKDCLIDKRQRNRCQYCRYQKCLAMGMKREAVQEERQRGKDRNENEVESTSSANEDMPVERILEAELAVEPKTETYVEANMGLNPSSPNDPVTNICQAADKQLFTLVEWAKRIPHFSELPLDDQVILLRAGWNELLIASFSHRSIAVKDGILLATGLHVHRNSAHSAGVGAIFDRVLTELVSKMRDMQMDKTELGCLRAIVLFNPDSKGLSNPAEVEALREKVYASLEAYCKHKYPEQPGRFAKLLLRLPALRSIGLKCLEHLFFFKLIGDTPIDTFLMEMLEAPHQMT

This assay addresses Retinoic acid receptor RXR-alpha (Homo sapiens) (UniProt P19793). Put plainly: qHTS assay for small molecule agonists of retinoid X receptor alpha signaling (AID 588544). The settings on record: HEK293T RXRa-UAS-bla, beta-lactamase reporter, 18 h; series mostly up to 76.7 µM. The text has this: NIH Chemical Genomics Center [NCGC] U.S. Environmental Protection Agency [EPA] National Institutes of Environmental Health Sciences [NIEHS] National Toxicology Program [NTP] NCGC Assay Overview The Retinoid X receptor (RXR), a nuclear hormone receptor is expressed in liver, spleen, placenta, epidermis, central nervous system. These receptors are able to form homo and heterodimers with other nuclear receptors and due to this heterodimerizing ability, RXR functions as master regulators producing diverse physiological effects. Three subtypes of RXR exist; alpha, beta and gamma. Retinoid X receptor alpha (RXR-alpha) has potential roles in metabolic signaling pathways, skin alopecia, dermal cysts, cardiac development, insulin sensitization etc. Therefore screening environmental chemicals on RXR-alpha signaling can be used for the studies focused on such therapeutic applications.
NCGC Assay Protocol Summary Using a beta-lactamase reporter-gene under control of Retinoid X receptor--alpha (RXR-alpha) response element, a cell-based assay [GeneBLAzer (RXR-alpha -UAS-bla assay developed by Invitrogen] was used to measure RXR-alpha ligands signaling. GeneBLAzer RXR-alpha -UAS-bla HEK293T cells were used with assay medium containing 2% charcoal-stripped FBS. The assay was performed in clear bottom black Greiner 1536-well plates. 9-cis-retinoic acid was used in the screen as the positive control. Library compounds were measured for their ability to stimulate the reporter gene activity. Compounds were screened in a titration series in 1536-well format. The fluorescence intensity (405 nm excitation, 460/530 nm emission) was measured using an EnVision plate reader. Data was normalized relative to 9-cis-retinoic acid control (500 nM, 100%), and DMSO only wells (basal, 0%). Concentration-response titration points for each compound were fitted to the Hill equation yielding concentrations of half-maximal stimulation (EC50) and maximal response (efficacy) values. qHTS protocol for RXR-alpha beta-lactamase assay in agonist mode [Step] [Parameter] [Value] [Description] 1. Reagent; 6 uL; 2500 cells/well 2. Incubation; 37 C for 4 hrs 3. Compounds; 23 nL; 0.59 nM to 92 uM 4. Controls (9-cis-retinoic acid); 23 nL, - One column with dose response, start 38 uM, 1:3 dilutions in duplicates - Final concentrations of 500 nM and 50 nM in two columns 5. Incubation; 37 C for 18 hrs 6. Detection reagent; 1 uL of CCF4-dye 7. Incubation; RT for 2 hrs 8. Detection; Fluorescence; Envision plate reader
(In general: qHTS replaces the single test concentration by a dilution series.)
As to `O=c1[nH]cnc2c1ncn2[C@H]1CC[C@@H](CO)O1`, the molecule was called inactive.

In the case of `O=C1NC(=O)C(c2ccccc2)(c2ccccc2)N1`, the molecule was called inactive.

Consider `O=c1c(O)c(-c2ccc(O)cc2)oc2cc(O)cc(O)c12`, for which the call was inactive.

For `CC(=O)c1ccc(S(=O)(=O)NC(=O)NC2CCCCC2)cc1`, the result was inactive.

Consider `O=C(O)c1cc(-c2ccccc2)nc2ccccc12`, for which the molecule was classed as inactive.

As for `CCCNC(=O)NS(=O)(=O)c1ccc(Cl)cc1`, the molecule was classed as inactive.

`O=C(O)Cc1cccc2ccccc12`: the molecule was classed as inactive.

As for `CC(=O)N[C@@H](CS)C(=O)O`, the molecule was classed as inactive.

For `CCCCC1C(=O)N(c2ccccc2)N(c2ccccc2)C1=O`, the molecule was called inactive.

As to `CN(C)CCC(c1ccccc1)c1ccccn1` (stereo not given), the result was inactive.
